# Inconclusive results are not listed. A call without a number means that no potency is given here. Unmarked numbers belong to inactive results. Activity calls are given as the source filed them. Calls come from the whole dose curve; as a rule, active = well fitted cell-killing curve with a large enough effect; inconclusive = small, poorly fitted or top-dose-only effect, or effect the other way; inactive = flat fitted curve, though single readings scatter.
# Test system: Tov-21-G
# Assay: Primary qHTS to identify gynecologic anti-cancer compounds using libraries of approved drugs and bioactive compounds (AID 1345084); note: nearly all actives have a fitted effect of over 55% in size
# Settings: Gynecologic cancer cell panel viability, ATPlite luminescence, 48 h; series mostly up to 57.5 µM
# Summary of the method: (§1)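 In this quantitative HTS, cell killing is estimated from loss of ATP-dependent luciferase light. Cells see five compound concentrations over a 48 h exposure.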
row,SMILES,Potency
1,COC1OC(O)C2(CCC3(O2)C(C)CC2OC(=O)C4(C)CCCC3(C)C24)C1O (stereo unspecified),inactive
2,CO[C@H]1c2cc(C(C)C)c(O)c(O)c2[C@@]23CCCC(C)(C)C2[C@@H]1OC3=O (stereo partly specified),inactive
3,COC(=O)C1(O)C(OC(C)=O)CCC2C3(CC(c4ccoc4)OC3=O)C(C)=CCC21C(=O)OC (stereo unspecified),inactive
4,CC(C)N(CCCNC(=O)Nc1ccc(C(C)(C)C)cc1)C[C@H]1O[C@@H](n2ccc3c(N)ncnc32)[C@H](O)[C@@H]1O,inactive
5,CCN=C1N[C@@H]2[C@@H](O)[C@H](O)[C@@H](CO)O[C@@H]2S1,inactive
6,CC1CC(O)/C=C/C(O)/C=C\C(=O)O1 (stereo unspecified),inactive
7,CC1(C)CC[C@]2(C(=O)O)CC[C@]3(C)C(=CCC4[C@@]5(C)CC[C@H](O)C(C)(C)C5CC[C@]43C)C2C1 (stereo partly specified),inactive
8,CC1CC(=O)C2C(O)(C1)CC(O)C13OC1c1c(O)cccc1C(=O)C23O (stereo unspecified),inactive
9,CCN(CCN(C)C)C(=O)CNCc1cc(C(N)=O)ccn1,inactive

# Test system: Tov112D
# Assay: as above
# Settings: Gynecologic cancer cell panel viability, ATPlite luminescence, 48 h; series mostly up to 57.5 µM
# Summary of the method: as §1
SMILES,Potency,"activity change, negative = cytotoxicity"
COc1ccc(N2CCN(CCCNC(=O)Cn3c(=O)c4cccn4c4c(C)ccnc43)CC2)cc1,inactive,–
OC[C@@]1(O)CO[C@H](OC[C@H]2O[C@@H](OC(CCCCc3ccc(O)cc3)CCc3ccc(O)cc3)[C@H](O[C@H]3OC[C@](O)(CO)[C@H]3O)[C@@H](O)[C@@H]2O)[C@@H]1O (stereo partly specified),inactive,–
C=Cc1cc2oc(-c3ccc(O)c(F)c3)nc2cc1O,inactive,–
C=C(C)C1CCC2(C(=O)OC3OC(COC4OC(CO)C(O)C(O)C4O)C(OC4OC(C)C(O)C(O)C4O)C(O)C3O)CCC3(C(=O)O)C(CCC4C5(C)CCC(=O)C(C)(C)C5CCC43C)C12 (stereo unspecified),–,-0.367% [at 11.6 µM]
CC(=O)OC12CC(C)C(OC(=O)c3ccccc3)C1/C=C(/C)C(OC(=O)c1ccccc1)CC(=O)C(C)(C)/C=C/C(C)C2=O (stereo unspecified),inactive,–
COC(=O)[C@]1(Cc2ccc(O)c(CC=C(C)C)c2)OC(=O)C(O)=C1c1ccc(O)cc1,inactive,–
CC(=O)OCC1OC(O[C@H]2CC[C@@]3(C)C(CC[C@]4(C)C3CC=C3[C@@H]5CC(C)(C)CC[C@]5(C(=O)O)CC[C@]34C)[C@]2(C)CO)C(O)C(O)C1OC1OC(C)C(O)C(OC2OCC(O)C(O)C2O)C1O (stereo partly specified),–,0% [at 11.6 µM]
COc1cc(/C=C/C(=O)O)ccc1O[C@@H]1O[C@H](CO)[C@@H](O)[C@H](O)[C@H]1O[C@@H]1OC[C@](O)(CO)[C@H]1O,inactive,–
COc1cc(O)cc2c1C(=O)OC(C)CCCCCCC2 (stereo unspecified),inactive,–
C=CC(C)(CCC=C(C)C)O[C@@H]1O[C@H](CO)[C@@H](O)[C@H](O)[C@H]1O (stereo partly specified),inactive,–
COc1ccc(/C=C/C(N)=O)cc1OC,inactive,–
CC(O)C/C=C/C=C/C(=O)OC1C=C2COC(=O)C2(O)C2(C)CCCC(C)(C)C12 (stereo unspecified),inactive,–
Cn1c2ccc(NC(=O)c3ccccc3)cc2c(=O)n2nc(C(=O)O)cc12,inactive,–
COC1OC(OC)C(O)(CCC2(C)C(C)CCC3(C)C2CC(O)C(O)C32CO2)C1O (stereo unspecified),inactive,–
COc1ccc(CCc2nc3cc(-c4c(C)noc4C)ccc3n2C[C@H](C)N2CCOCC2)cc1Cl,inactive,–
CC1=C2C(=O)C=C(CO[C@@H]3O[C@H](CO)[C@@H](O)[C@H](O)[C@H]3O)[C@@H]2[C@H]2OC(=O)[C@H](C)[C@@H]2[C@@H](O)C1,inactive,–
Cc1nc(-c2cccnc2)sc1C(=O)Nc1ccccc1-c1cn2c(CN3CCOCC3)csc2n1,inactive,–
Cc1occc(=O)c1O[C@@H]1O[C@H](CO[C@@H]2OC[C@](O)(CO)[C@H]2O)[C@@H](O)[C@H](O)[C@H]1O,inactive,–
C=C1[C@H](OC(C)=O)[C@H]2[C@@H](OC(=O)c3ccccc3)[C@@H](C)C[C@]2(O)[C@@H](OC(C)=O)[C@H](C)/C=C/C(C)(C)C(=O)[C@H](OC(C)=O)[C@H]1OC(C)=O,inactive,–
O=C(/C=C/c1ccc(O)cc1)O[C@H]1[C@H](OC2CCCCC2O)O[C@H](CO)[C@@H](O)[C@@H]1O (stereo partly specified),inactive,–
C=C1C(=O)O[C@@H]2/C=C(\C)CC/C=C(\C(=O)O[C@@H]3O[C@H](CO)[C@@H](O)[C@H](O)[C@H]3O)CC[C@@H]12,inactive,–
C=C1CC[C@@]2(OC1)O[C@H]1CC3[C@@H]4CC=C5C[C@H](O[C@H]6OC[C@@H](O)C(O)[C@@H]6O[C@@H]6O[C@@H](C)[C@H](O)[C@@H](O[C@@H]7O[C@H](CO)[C@@H](O)[C@H](O)[C@H]7O)[C@H]6O)C[C@@H](O)[C@]5(C)C4CC[C@]3(C)[C@H]1[C@@H]2C (stereo partly specified),–,1.29% [at 11.6 µM]
